About 79,000 compounds went through this panel and 15% of them were active in at least one assay; those are over-represented in the sample as a whole. Values without a mark were called inactive. The source made the active and inactive calls. No stated cut-off is given here; in the data, active means growth inhibition above about 70%; inactive means the rest.
Columns and labels:
[1] = NCI Yeast Anticancer Drug Screen. Data for the rad50 strain (AID 155);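 further: 0% = growth of vehicle-only cultures of the same strain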; conditions: S. cerevisiae rad50 strain growth inhibition; at 50.0 µM; active compounds read high
Method in brief: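 Inhibition values express reduced yeast growth in compound-treated cultures relative to vehicle-treated controls.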

[2] = NCI Yeast Anticancer Drug Screen. Data for the mec2-1 strain (AID 157); conditions: S. cerevisiae mec2-1 strain, at 50.0 µM, active compounds read high
Method in brief: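 Mutant yeast (mec2-1) grown with compound; growth inhibition relative to vehicle control reported.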

[3] = NCI Yeast Anticancer Drug Screen. Data for the sgs1 mgt1 strain (AID 161);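 further: 0% = growth of cultures given vehicle only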; conditions: S. cerevisiae sgs1 mgt1 strain, at 50.0 µM, active compounds read high
Method in brief: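 Yeast cells carrying a defined DNA-repair defect were exposed to test compounds. Growth inhibition was measured relative to vehicle-treated controls.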

[4] = NCI Yeast Anticancer Drug Screen. Data for the cln2 rad14 strain (AID 165);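 further: 0% = growth equal to vehicle treated cultures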; conditions: S. cerevisiae cln2 rad14 strain, at 50.0 µM, active compounds read high
Method in brief: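 Readout is yeast growth inhibition versus vehicle-treated controls, using a strain with cln2 and rad14 alterations exposed to compound.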

[5] = NCI Yeast Anticancer Drug Screen. Data for the bub3 strain (AID 167); conditions: S. cerevisiae bub3 mutant strain, at 50.0 µM, active compounds read high
Method in brief: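 Steps: expose the mutant yeast strain to compound; grow alongside vehicle-treated cultures; measure growth; express inhibition against the vehicle cultures.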

[6] = NCI Yeast Anticancer Drug Screen. Data for the mlh1 rad18 strain (AID 175); conditions: S. cerevisiae mlh1 rad18 strain growth inhibition; at 50.0 µM; active compounds read high
Method in brief: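 Genetically defined yeast (DNA repair-deficient) exposed to compounds; growth inhibition determined relative to vehicle.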

Row | Structure (SMILES) | growth inhibition [1] | growth inhibition [2] | growth inhibition [3] | growth inhibition [4] | growth inhibition [5] | growth inhibition [6]
1 | COc1ccc2c(c1)CCc1nc(N)nc(N)c1-2 | -3.9% | 4.1% | -14.2% | -40.5% | -16.1% | 11.8%
2 | Cc1ccc(C(C)(C#N)Nc2ccccc2)cc1 (stereo not given) | -7.05% | -1.8% | -8.2% | -25.2% | -11.2% | -0.45%
3 | CCOC(=O)C1=C(OC(OCC)C([Se]c2ccccc2)C(C)C)CCC1 (stereo not given) | 65.8% | 33.5% | 65.2% | 42.2% | 58.6% | 51%
4 | CC(C)N(CCSC(=O)N1c2ccccc2Sc2cccnc21)C(C)C | -2% | 0.8% | -18.9% | -12.3% | 1.45% | 1.6%
5 | NC1=NC=N/C(=N\c2ccccn2)C1N (stereo not given) | -13.3% | -9.95% | -5.4% | -32.2% | -11.2% | -8.6%
6 | C[S+]1C=C(c2ccccc2)SC=C1c1ccccc1 (stereo not given) | 35.2% | 32.9% | 59.6% | 8.3% | 47% | 55%
7 | CCOC(=O)N1c2ccccc2SC1C#N (stereo not given) | 63.1% | 40.1% | 37.4% | 1.85% | 25.1% | 27.4%
8 | O=c1cc(-c2ccc3c(c2)OCO3)oc2ccccc12 | 20.4% | 1.8% | 6% | -2.35% | -5.25% | -3.8%
9 | Cc1nn(C(=O)c2ccccc2O)c2c1C(c1ccccc1)SC(N)=N2 (stereo not given) | 16.6% | 17.6% | 25.2% | -5.25% | 30.9% | 9.3%
10 | CC(O)CC(C)CO (stereo not given) | 23.1% | -20.3% | -9.5% | -55.5% | 15.2% | 18%
11 | COc1ccc(CCNC(=O)c2cccc(Cl)c2)cc1OC | -7.05% | -28.9% | -23.1% | -44.6% | -22% | -12.2%
12 | Cc1cc(C)c(N)c(C)n1 | -14.8% | -9.6% | -22.1% | -1.25% | 1.1% | 11.9%
13 | CC/C(CC(=O)CCC(=O)Nc1ccccc1[N+](=O)[O-])=N/NC(=O)C[n+]1ccccc1 | -1.8% | 6.9% | -56.1% | 16.4% | -1.35% | -12.7%
14 | O=C(OCCN1CCOCC1)c1cc2ccccc2oc1=O | 1.8% | 2.65% | 6.35% | -45.7% | -0.2% | -2.65%
15 | O=C(Nc1ccccc1)Nc1ccc2ccccc2c1 | -7.75% | -0.2% | 2.1% | -22.2% | 12.9% | -10.9%
16 | CC1(C)C(=NNc2ccccc2)C(C)(C)C1=NNc1ccccc1 | 14.8% | 63% | 15.5% | 79.9% (active) | 96.2% (active) | 33%
17 | CC(CS(C)(=O)=O)S(=O)(=O)Cc1ccccc1 (stereo not given) | -2.4% | 6.05% | 3.2% | -28.8% | 6.25% | -0.45%
18 | COC(=O)c1c(-c2ccccc2)cn(C)c1C | 16.9% | 9.95% | 12.8% | 5.75% | 6.6% | -6.4%
19 | Cc1nc(N)[nH]c(=O)c1N | 13.9% | 3.4% | 8.25% | 11.8% | -7.8% | 8.6%
20 | CCCCNc1ccc2c(C)c(Cc3ccccc3)c(=O)oc2c1 | 9.3% | -7.5% | 20.3% | 2.35% | 4.65% | -11%

Row | Structure (SMILES) | growth inhibition [1] | growth inhibition [2] | growth inhibition [3] | growth inhibition [4] | growth inhibition [5] | growth inhibition [6]
21 | CCCCCCCCCCCC(=O)Oc1c(Cl)cc(Cl)c(OC(=O)C(=O)Oc2c(Cl)cc(Cl)c(OC(=O)CCCCCCCCCCC)c2Cl)c1Cl | -26.1% | -21.9% | -11.2% | 16.9% | -4.2% | -19.9%
22 | C=C1CC2(C)C(=O)CCCC2OC1=O (stereo not given) | 4.05% | -0.85% | 10.1% | -14.9% | 4.8% | 4%
23 | COC1OC(CO)C(O)C(NC(=O)OCc2ccccc2)C1O (stereo not given) | 2.6% | -1.7% | 3.05% | -46.1% | 1.1% | -13.4%
24 | C=CCN1C(=O)C(c2ccccc2)(c2ccccc2)NC1=S | 1.7% | -32.9% | -32.1% | -20.1% | -30.6% | -41.1%
25 | CCC12OC3(CC)C4C(=O)OC1C1(CC)OC4(CC)C3C(=O)OC21 | -13.7% | -5.6% | 4.85% | -5.75% | 0.8% | 13.3%
26 | O=C(NNc1ccccc1)NNc1ccccc1 (tested in a mixture with another compound) | 11.1% | -0.45% | -0.9% | 23.8% | -12.2% | 1.65%
27 | CCNC1=C(Cl)C(=O)c2ccccc2C1=O | -11.9% | -9.8% | 12.2% | -21.4% | 8.7% | 14.9%
28 | Nc1nc(-c2ccccc2)c(Cl)c(-c2cc(Cl)ccc2O)n1 | -1.45% | -1.3% | -10.4% | 25.3% | 4.25% | 2.7%
29 | O=C(O)c1ccc(NC(NC(=O)C(C(F)(F)F)C(F)(F)F)(C(F)(F)F)C(F)(F)F)cc1 | 20.2% | 14.4% | 8.9% | 1.2% | 11.2% | 14.4%
30 | Cc1ccc(S(=O)(=O)Oc2nc3ccccc3nc2N(S(=O)(=O)c2ccc(C)cc2)S(=O)(=O)c2ccc(C)cc2)cc1 | -9.8% | -1.3% | 1.3% | 10% | 5.95% | 17.7%
31 | COc1ccc(-c2cc(C(=O)O)c3cc4ccccc4cc3n2)cc1Br | 8.6% | -15.9% | 13.7% | 24.3% | 2.95% | 10.9%
32 | COC1/C=C/C(C)C(C(C)C(OC)C(C)CCC(=O)C(C)C(C/C=C/N(C)C=O)OC)OC(=O)/C=C/C=C(\C)CC(OC)C(OC)C2=CC(=O)O[C@@H](C(C)C(OC)CC(OC)/C=C/C(C)C(O)C1)[C@H]2O (stereo not given in full) | 86.8% (active) | 90.2% (active) | 90% (active) | 89.8% (active) | 87.7% (active) | 91% (active)
33 | COc1cc(C(=O)Oc2c(C#N)sc3c2c(=O)n(-c2ccccc2)c(=S)n3-c2ccccc2)cc(OC)c1OC | 22.8% | 3.2% | 12.1% | 10.2% | 21.9% | 20.5%
34 | O=C(/C=C(/CC(O)(c1ccccc1)c1ccccc1)Nc1ccccc1)c1ccccc1 | 10.3% | -2.7% | -6.4% | 2.35% | -1.2% | -2.1%
35 | N=C(N)c1cc(Cl)c(OCc2ccccc2)c(Cl)c1 | 9.7% | -12.7% | 1.15% | -10.7% | 3.85% | 12.8%
36 | CCCCCCC1OCC(CC)(CC)CO1 | 11.8% | -12.4% | -18.9% | -26.5% | -15.6% | 26.4%
37 | CCOC(=O)C(NC(=O)NC(C(=O)OCC)C(=O)OCC)C(=O)OCC | -16.7% | -20.6% | -6.55% | -4.05% | -7.7% | -17.6%
38 | N#Cc1ccc(Br)cc1 | 7.95% | -3.45% | 16.6% | -19.9% | -6.2% | 18.1%
39 | O=C(NC(CCS(=O)(=O)n1ccnc1)C(=O)OCc1ccccc1)OCc1ccccc1 (stereo not given) | 12.7% | -4.95% | -18.2% | 11.2% | -4.7% | 1.6%
40 | C[N+]1(C)N=C([O-])N(CCCCCCN2C(=O)[N+](C)(C)N=C2[O-])C1=O | 10.3% | -13.1% | 15.1% | 9.55% | 8.65% | 15%
